TGFb SMAD3 inh = qHTS for Inhibitors of TGF-b; HepG2 CAGA-GFP TGF-b/SMAD3 reporter, GFP fluorescence, 18 h; TGF-beta stimulated, 500 pg/mL final; Potency, µM (highest dose often 46.1 µM), for inactives: top-dose activity, negative = inhibition, actives largely listed as inhibitors; actives 1.2% (n = 410,000); AID 588855, 2011; further: potency means the concentration at half of the fitted maximal effect; on the % scale 0 is the no-effect control and ±100 the full control effect; nearly all actives have a fitted effect of over 65% in size
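GFP signal (ex488/em500-530) from TGF-beta-stimulated HEPG2 CAGA-GFP cells, 500 pg/mL final, 18 h at 37 degrees C in DMEM plus 1% FBS, normalized to unstimulated and DMSO-stimulated controls.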
TDP1 inh = qHTS Assay for Inhibitors of Tyrosyl-DNA Phosphodiesterase (TDP1); recombinant TDP1, AlphaScreen DNA substrate cleavage; actives 0.28% (n = 350,000); Potency, µM (doses to about 130 µM), without a hit: at the highest dose activity change, negative = inhibition, most hits filed as inhibitors; AID 485290, 2010; Tyrosyl-DNA phosphodiesterase 1 (Homo sapiens), Q9NUW8; further: potency means the concentration at half of the fitted maximal effect; on the % scale 0 is the no-effect control and ±100 the full control effect; nearly all actives have a fitted effect of over 40% in size
Target sequence (Q9NUW8 whole entry, looked up): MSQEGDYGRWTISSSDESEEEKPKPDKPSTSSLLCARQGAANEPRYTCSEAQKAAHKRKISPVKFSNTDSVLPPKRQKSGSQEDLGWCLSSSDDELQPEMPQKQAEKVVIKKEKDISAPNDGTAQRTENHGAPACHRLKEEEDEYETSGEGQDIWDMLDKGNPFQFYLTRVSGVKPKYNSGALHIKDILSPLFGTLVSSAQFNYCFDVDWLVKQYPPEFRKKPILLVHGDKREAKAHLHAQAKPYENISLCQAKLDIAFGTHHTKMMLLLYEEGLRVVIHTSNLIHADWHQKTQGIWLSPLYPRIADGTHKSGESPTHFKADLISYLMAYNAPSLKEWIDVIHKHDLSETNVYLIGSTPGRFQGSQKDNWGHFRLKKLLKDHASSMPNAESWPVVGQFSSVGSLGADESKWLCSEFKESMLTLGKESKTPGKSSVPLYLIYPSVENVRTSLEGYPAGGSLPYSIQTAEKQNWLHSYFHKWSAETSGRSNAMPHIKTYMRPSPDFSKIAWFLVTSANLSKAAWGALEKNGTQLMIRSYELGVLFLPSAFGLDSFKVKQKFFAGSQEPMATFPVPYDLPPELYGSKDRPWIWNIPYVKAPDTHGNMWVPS
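Enzyme-compound mixtures sat 15 min at room temperature, followed by a 5 min reaction with 15 nM final substrate and 10 min with AlphaScreen beads. Recombinant human Tdp1 was used at 1 nM final.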
HepG2 tox-1 = qHTS for Inhibitors of TGF-b: Cytotox Counterscreen. HepG2 CAGA-GFP viability, ATP luminescence, 18 h. Potency, µM (top dose mostly 46.1 µM), without a hit: at the top dose activity change, negative = cytotoxicity, actives largely listed as cytotoxic. actives 0.76% (n = 410,000); further: potency means the concentration at half of the fitted maximal effect
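HepG2 CAGA-GFP cells (1000/well, DMEM with 1% FBS) received compound, then TGF-beta at 500 pg/mL final, and were incubated 18 hours at 37 degrees C. Viability was read by CellTiter-Glo luminescence. Media-only wells were set as complete cell-killing and DMSO as no toxicity.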
TDP1 cell noCPT = qHTS for Inhibitors of human tyrosyl-DNA phosphodiesterase 1 (TDP1): qHTS in cells in absence of CPT. Potency, µM (top dose mostly 46.2 µM), inactives show at the top dose activity change, negative = growth inhibition, hits mostly inhibitors. actives 15% (n = 420,000). DT40 Tdp1-/- hTDP1 cells, no CPT, ATP luminescence, 48 h; further: potency means the concentration at half of the fitted maximal effect; on the % scale 0 is the no-effect control and ±100 the full control effect; nearly all actives have a fitted effect of over 55% in size
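Growth kinetics read by CellTiter-Glo luminescence after ≥48 hr at 37 °C. Cells: DT40 Tdp1-/- stably carrying human TDP1, 400 per well, compound exposure in the absence of CPT (DMSO vehicle).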
TDP1 cell CPT = qHTS for Inhibitors of human tyrosyl-DNA phosphodiesterase 1 (TDP1): qHTS in cells in presence of CPT | chicken DT40 Tdp1-/-;hTDP1 cells + 20 nM CPT, ATP luminescence, 48 h | Potency, µM (highest dose often 46.2 µM), for inactives: top-dose activity change, negative = growth inhibition, actives largely listed as inhibitors | actives 12% (n = 420,000); further: potency means the concentration at half of the fitted maximal effect; on the % scale 0 is the no-effect control and ±100 the full control effect; nearly all actives have a fitted effect of over 55% in size
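Chicken DT40 Tdp1-/- cells complemented with human TDP1, 400 cells/well, exposed to compounds plus 20 nM camptothecin for at least 48 h at 37 C; viability read as ATP content by CellTiter-Glo luminescence.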
IL-1B inflam inh = qHTS for Inhibitors of Inflammasome Signaling: IL-1-beta AlphaLISA Primary Screen | THP-1 LPS/ATP IL-1B secretion, AlphaLISA, 16 h; hits give low values | activity change, % at 57.5 µM | actives 4.7% (n = 360,000) | AID 743279, 2014; in the data active means activity change below about -50%; inconclusive means mostly about -30% to -49%; further: on the % scale 0 is the no-effect control and ±100 the full control effect
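THP-1 cells pretreated 1 hr with compounds (up to 57.5 uM final), then stimulated with LPS (250 ng/mL final) plus ATP (1.25 mM final); secreted IL-1B measured by AlphaLISA after 16 hr, decreased signal indicating inhibition.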
TGFb confirm = qHTS for Inhibitors of TGF-b: Confirmation of Cherry Picks. shares compounds with TGFb SMAD3 inh. HepG2 CAGA-GFP TGF-b reporter, GFP fluorescence, 18 h; cells stimulated with TGF-beta, 500 pg/mL. Potency, µM (titrated, usually from 46.1 µM), for inactives: top-dose activity, negative = inhibition, usual class: inhibitors. actives 63% (n = 1,600). AID 720534, 2013; further: potency means the concentration at half of the fitted maximal effect; on the % scale 0 is the no-effect control and ±100 the full control effect; nearly all actives have a fitted effect of over 65% in size
HepG2 tox-2 = qHTS for Inhibitors of TGF-b: Cytotox Counterscreen for Cherry Picks. HepG2 CAGA-GFP viability, ATP luminescence, 18 h; cells stimulated with TGF-beta, 500 pg/mL. actives 27% (n = 1,600). shares compounds with TGFb SMAD3 inh. Potency, µM (doses to about 46.1 µM), without a hit: at the top dose activity, negative = cytotoxicity, most hits filed as inhibitors; further: potency means the concentration at half of the fitted maximal effect; on the % scale 0 is the no-effect control and ±100 the full control effect; nearly all actives have a fitted effect of over 70% in size
TGFb CCL64 inh = qHTS for Inhibitors of TGF-b: CCL64 Cells Orthogonal Assay for Cherry Picks; Potency, µM (titrated, usually from 46.1 µM), for inactives: at the top dose activity, negative = inhibition, actives largely listed as inhibitors; actives 41% (n = 1,600); CCL64 CAGA-GFP reporter, TGF-b stimulated, GFP fluorescence, 18 h; shares compounds with TGFb SMAD3 inh; AID 720536, 2013; further: potency means the concentration at half of the fitted maximal effect; nearly all actives have a fitted effect of over 65% in size
TGFb COP inh = qHTS for Inhibitors of TGF-b: Hit Validation in HepG2 Cells using COP promoter; shares compounds with TGFb SMAD3 inh; Potency, µM (top dose mostly 46.1 µM), without a hit: at the highest dose activity, negative = inhibition, most hits filed as inhibitors; actives 3% (n = 1,600); HepG2 COP-GFP TGF-b reporter, GFP fluorescence, 18 h; cells stimulated by added recombinant TGF-beta; further: potency means the concentration at half of the fitted maximal effect; nearly all actives have a fitted effect of over 70% in size
Active calls of the source: *; ? = inconclusive; . = no result shown; [ ] = another dose, or the depositor's remark. Rows were chosen to be rich in hits. Some 19% of all compounds tested hit in one or more screens of this group. Unless noted, the call rests on the fitted dose curve; in most records, active means well fitted curve in the direction sought with a large enough effect; inconclusive means small, poorly fitted or top-dose-only effect, or another doubt; inactive means no such curve, though single readings can be large; an effect the other way counts as inactive or inconclusive.

SMILES	TGFb SMAD3 inh	TDP1 inh	HepG2 tox-1	TDP1 cell noCPT	TDP1 cell CPT	IL-1B inflam inh	TGFb confirm	HepG2 tox-2	TGFb CCL64 inh	TGFb COP inh
CS(=O)(=O)c1cccc(C(=O)Nc2cccc(-c3nc4ccccc4[nH]3)c2)c1	0%	2%	-43%	?	?	0	.	.	.	.
CCOC(=O)C1CCN(C(=O)Cn2ncc3c([nH]c4ccc(C)cc43)c2=O)CC1	12%	1%	7%	6%	-1%	.	.	.	.	.
O=C(O)c1ccc(NC(=O)c2cc3c([nH]c2=O)CCCC3=O)cc1	13%	.	-15%	-13%	-3%	.	.	.	.	.
CCc1nc(OCc2ccco2)c2sc3nc4c(cc3c2n1)COC(C)(C)C4	?	2%	-11%	16µM*	26µM*	4	?	-16%	-1%	19%
Cc1cn(C)c(CC(=O)Nc2cccc(C#N)c2)c1C(=O)O	1%	3%	-3%	0%	-20%	.	.	.	.	.
O=S(=O)(NCC(Nc1ccccc1)c1ccccc1)c1ccc(Cl)cc1 (centres undefined)	10µM*	3%	-82%	29µM*	?	-79*	?	-5%	-1%	6%
CCCCCNCc1ccc(Cl)cc1	-1%	-2%	-8%	-13%	17%	6	.	.	.	.
Cc1ccc(OCC(=O)Nc2ccc(S(=O)(=O)NC3=NCCCCC3)cc2)cc1	1%	.	4%	-25%	?	-3	.	.	.	.
CC(C)(C)c1cc(C(c2cccnc2)N2CCN(CCO)CC2)cc(C(C)(C)C)c1O (centres undefined)	7.9µM*	11%	13µM*	2.3µM*	1.5µM*	-102*	5.2µM*	15µM*	4.6µM*	?
COc1cc(Cl)ccc1OCc1cc(C(=O)N(C)Cc2cccc3cnccc23)no1	11µM*	5%	-39%	12µM*	15µM*	-64*	15µM*	?	?	14%

Screens deposited in PubChem BioAssay by National Center for Advancing Translational Sciences (NCATS).
